# According to the supplement of paper PMC8728848:
# This excerpt belongs to a sample that is enriched for the strongest signals.
# B1: CIH1 (Colletotrichum higginsianum) (protein)
# chain: LPQATPTTPTPTSASAAATISATSSPTCSPGPVIDYTVVSGDTLTIISQRFSSGICNIADASGITNPNFLSLGQVLQVPTYVCTPDNTSCLAKEGSDTCVEGGPATHTIVAGDTFFLVAQSLGLDVNALLAANEGVDPLLLQIGDVINIPVC
# Tests used:
# Assay in all cases: glycan array binding signal (z-score within array); higher = stronger binding
# Settings in all cases: glycan notation: IUPAC condensed, linker removed
# [1] = target: Fuc(a1-2)Gal(b1-3)[Fuc(a1-4)]GlcNAc(b1-2)Man(a1-3)[Fuc(a1-2)Gal(b1-3)[Fuc(a1-4)]GlcNAc(b1-2)Man(a1-6)]Man(b1-4)GlcNAc(b1-4)GlcNAc
# How it was run: (§1)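 From the Consortium for Functional Glycomics database, 3228 arrays were curated, keeping only those whose protein sequence was available. Binding is given as a within-array Z-score averaged across arrays sharing a protein sequence and across linkers. Negative Z-scores can be read as non-binding.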
# Fuc(a1-2)Gal(b1-4)Glc6S = target: Fuc(a1-2)Gal(b1-4)Glc6S
# How it was run: as §1
# [2] = target: Fuc(a1-2)Gal(b1-4)GlcNAc(b1-2)[Fuc(a1-2)Gal(b1-4)GlcNAc(b1-4)]Man(a1-3)[Fuc(a1-2)Gal(b1-4)GlcNAc(b1-2)Man(a1-6)]Man(b1-4)GlcNAc(b1-4)GlcNAc
# How it was run: as §1
# [3] = target: Fuc(a1-2)Gal(b1-4)GlcNAc6S
# How it was run: as §1
# [4] = target: Fuc(a1-2)[GalNAc(a1-3)]Gal(b1-4)GlcNAc(b1-2)Man(a1-3)[Fuc(a1-2)[GalNAc(a1-3)]Gal(b1-4)GlcNAc(b1-2)Man(a1-6)]Man(b1-4)GlcNAc(b1-4)GlcNAc
# How it was run: as §1
# [5] = target: Fuc(a1-2)[GalNAc(a1-4)]Gal(b1-4)GlcNAc
# How it was run: as §1
# [6] = target: Fuc(a1-3)[Gal(b1-4)]Glc6S
# How it was run: as §1
# [7] = target: Fuc(a1-3)[Gal3S(b1-4)]GlcNAc
# How it was run: as §1
# [8] = target: Gal(a1-3)Gal(b1-4)[Fuc(a1-3)]GlcNAc(b1-2)Man(a1-3)[Gal(a1-3)Gal(b1-4)[Fuc(a1-3)]GlcNAc(b1-2)Man(a1-6)]Man(b1-4)GlcNAc(b1-4)GlcNAc
# How it was run: as §1
# Gal(a1-4)GlcNAc = target: Gal(a1-4)GlcNAc
# How it was run: as §1
# [9] = target: Gal(b1-3)GalNAc(b1-3)Gal(a1-4)Gal(b1-4)Glc
# How it was run: as §1
# [10] = target: Gal(b1-3)GalNAc(b1-4)Gal(b1-4)Glc
# How it was run: as §1
# [11] = target: Gal(b1-3)GlcNAc(b1-3)Gal(b1-4)[Fuc(a1-3)]GlcNAc(b1-6)[Gal(b1-3)GlcNAc(b1-3)]Gal(b1-4)Glc
# How it was run: as §1
# [12] = target: Gal(b1-4)GlcNAc(b1-3)Gal(b1-4)[Fuc(a1-3)]GlcNAc(b1-3)Gal(b1-4)[Fuc(a1-3)]GlcNAc
# How it was run: as §1
# [13] = target: Gal(b1-4)GlcNAc(b1-6)[Gal(b1-3)]GalNAc
# How it was run: as §1
# Gal3S(b1-4)GlcNAc = target: Gal3S(b1-4)GlcNAc
# How it was run: as §1
# [14] = target: Gal3S(b1-4)[Fuc(a1-3)]Glc
# How it was run: as §1
# [15] = target: Gal3S(b1-4)[Fuc(a1-3)]Glc6S
# How it was run: as §1
# Gal6S(b1-4)Glc = target: Gal6S(b1-4)Glc
# How it was run: as §1
# [16] = target: GalNAc(a1-3)GalNAc(b1-3)Gal(a1-4)Gal(b1-4)GlcNAc
# How it was run: as §1
# GalNAc3S(b1-4)GlcNAc = target: GalNAc3S(b1-4)GlcNAc
# How it was run: as §1
# [17] = target: Glc(a1-4)Glc(a1-4)Glc(a1-4)Glc
# How it was run: as §1
# Glc(b1-4)Glc = target: Glc(b1-4)Glc
# How it was run: as §1
# [18] = target: GlcNAc(a1-4)Gal(b1-4)GlcNAc(b1-3)Gal(b1-4)GlcNAc(b1-3)Gal(b1-4)GlcNAc
# How it was run: as §1
# [19] = target: GlcNAc(b1-2)[GlcNAc(b1-4)]Man(a1-3)[GlcNAc(b1-4)][GlcNAc(b1-2)Man(a1-6)]Man(b1-4)GlcNAc(b1-4)GlcNAc
# How it was run: as §1
# [20] = target: GlcNAc(b1-4)GlcNAc(b1-4)GlcNAc
# How it was run: as §1
# [21] = target: GlcNAc(b1-4)GlcNAc(b1-4)GlcNAc(b1-4)GlcNAc(b1-4)GlcNAc
# How it was run: as §1
# [22] = target: GlcNAc(b1-4)GlcNAc(b1-4)GlcNAc(b1-4)GlcNAc(b1-4)GlcNAc(b1-4)GlcNAc
# How it was run: as §1
# [23] = target: GlcNAc(b1-6)Gal(b1-4)GlcNAc
# How it was run: as §1
# [24] = target: GlcNAc6S(b1-3)Gal(b1-4)GlcNAc
# How it was run: as §1
# Man(a1-3)[Man(a1-6)]Man = target: Man(a1-3)[Man(a1-6)]Man
# How it was run: as §1
# [25] = target: Man(a1-3)[Man(a1-6)]Man(b1-4)GlcNAc(b1-4)GlcNAc
# How it was run: as §1
# [26] = target: Neu5Ac(a2-3)Gal(b1-3)GalNAc(b1-4)[Neu5Ac(a2-3)]Gal(b1-4)Glc
# How it was run: as §1
# [27] = target: Neu5Ac(a2-3)Gal(b1-3)GlcNAc
# How it was run: as §1
# [28] = target: Neu5Ac(a2-3)Gal(b1-4)GlcNAc(b1-2)Man(a1-3)[GlcNAc(b1-2)Man(b1-4)GlcNAc(b1-2)Man(a1-6)]Man(b1-4)GlcNAc(b1-4)GlcNAc
# How it was run: as §1
# [29] = target: Neu5Ac(a2-3)Gal(b1-4)[Fuc(a1-3)]GlcNAc
# How it was run: as §1
# [30] = target: Neu5Ac(a2-6)Gal(b1-4)GlcNAc(b1-2)Man(a1-3)Man(b1-4)GlcNAc(b1-4)GlcNAc
# How it was run: as §1
# [31] = target: Neu5Ac(a2-6)Gal(b1-4)GlcNAc(b1-2)Man(a1-6)[Gal(b1-4)GlcNAc(b1-2)Man(a1-3)]Man(b1-4)GlcNAc(b1-4)GlcNAc
# How it was run: as §1
# [32] = target: Neu5Ac(a2-6)GlcNAc(b1-4)GlcNAc(b1-4)GlcNAc
# How it was run: as §1
# [33] = target: Neu5Ac(a2-8)Neu5Ac(a2-8)Neu5Ac
# How it was run: as §1
# Neu5Gc(a2-3)Gal(b1-4)Glc = target: Neu5Gc(a2-3)Gal(b1-4)Glc
# How it was run: as §1
binder,measurement,setting,value
B1,glycan array binding signal (z-score),[1],0.015
same,glycan array binding signal (z-score),Fuc(a1-2)Gal(b1-4)Glc6S,-0.071
same,glycan array binding signal (z-score),[2],-0.061
same,glycan array binding signal (z-score),[3],0.014
same,glycan array binding signal (z-score),[4],-0.074
same,glycan array binding signal (z-score),[5],-0.071
same,glycan array binding signal (z-score),[6],-0.072
same,glycan array binding signal (z-score),[7],-0.065
same,glycan array binding signal (z-score),[8],0.011
same,glycan array binding signal (z-score),Gal(a1-4)GlcNAc,-0.052
same,glycan array binding signal (z-score),[9],-0.071
same,glycan array binding signal (z-score),[10],-0.063
same,glycan array binding signal (z-score),[11],-0.057
same,glycan array binding signal (z-score),[12],-0.079
same,glycan array binding signal (z-score),[13],-0.072
same,glycan array binding signal (z-score),Gal3S(b1-4)GlcNAc,-0.067
same,glycan array binding signal (z-score),[14],-0.081
same,glycan array binding signal (z-score),[15],0.006
same,glycan array binding signal (z-score),Gal6S(b1-4)Glc,-0.079
same,glycan array binding signal (z-score),[16],-0.066
same,glycan array binding signal (z-score),GalNAc3S(b1-4)GlcNAc,-0.066
same,glycan array binding signal (z-score),[17],-0.047
same,glycan array binding signal (z-score),Glc(b1-4)Glc,-0.046
same,glycan array binding signal (z-score),[18],-0.08
same,glycan array binding signal (z-score),[19],-0.065
same,glycan array binding signal (z-score),[20],2.91
same,glycan array binding signal (z-score),[21],9.28
same,glycan array binding signal (z-score),[22],20
same,glycan array binding signal (z-score),[23],-0.073
same,glycan array binding signal (z-score),[24],-0.055
same,glycan array binding signal (z-score),Man(a1-3)[Man(a1-6)]Man,-0.045
same,glycan array binding signal (z-score),[25],-0.069
same,glycan array binding signal (z-score),[26],-0.055
same,glycan array binding signal (z-score),[27],-0.05
same,glycan array binding signal (z-score),[28],-0.08
same,glycan array binding signal (z-score),[29],-0.069
same,glycan array binding signal (z-score),[30],-0.004
same,glycan array binding signal (z-score),[31],-0.069
same,glycan array binding signal (z-score),[32],-0.004
same,glycan array binding signal (z-score),[33],-0.065
same,glycan array binding signal (z-score),Neu5Gc(a2-3)Gal(b1-4)Glc,-0.081
